The target in assay [1] is Estrogen receptor beta (Homo sapiens) (UniProt Q92731). Nature of the assay: qHTS assay to identify small molecule agonists of the estrogen receptor beta (ER-beta) signaling pathway (AID 1259377; active = well fitted activation curve with a large enough effect in the signal ratio in the repeat runs, not every such curve was filed as active; the % refers to the signal ratio). The procedure, abridged:
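ER-beta-UAS-bla HEK293T cells in medium with 2% charcoal-stripped FBS were exposed to compounds for 16 h at 37C. Beta-lactamase reporter activity was read as fluorescence after 2 h with LiveBLAzer B/G FRET substrate at room temperature.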
(In general: Quantitative high-throughput screening tests each substance at several concentrations.)

For assay [2] the target is unchanged. The experiment in a line: qHTS assay to identify small molecule antagonists of the estrogen receptor beta (ER-beta) signaling pathway (AID 1259378; active = well fitted inhibition curve with a large enough effect in the signal ratio in the repeat runs, not every such curve was filed as active; the % refers to the signal ratio). A digest of the protocol:
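Antagonist mode: compounds added to beta-lactamase reporter HEK293T ER-beta-UAS cells stimulated with E2 (1nM final), 16 hr at 37C. LiveBLAzer B/G FRET substrate, 2 hours room temperature, fluorescence read-out.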

Assay [3] in a line: qHTS assay to identify small molecule agonists of the androgen receptor (AR) signaling pathway in the presence of an antagonist - cell viability counter screen (AID 1259379).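 Also: MDA-kb2 human breast cancer cells carrying an MMTV luciferase reporter; series mostly up to about 92 µM; nearly all actives have a fitted effect of over 25% in size.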 The procedure, abridged:
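Cytotoxicity counter-screen run in the same wells as the nilutamide-challenged (3.0 µM final) AR agonist assay in MDA-kb2 cells. Compounds tested at 15 concentrations for 16 h, 37 °C without CO2; CellTiter-Fluor fluorescence read.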

The nature of assay [4]: qHTS assay to identify small molecule agonists of the estrogen receptor beta (ER-beta) signaling pathway - cell viability counter screen (AID 1259380). Also: nearly all actives have a fitted effect of over 30% in size. The procedure, abridged: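 Cell viability counter screen: CellTiter-Glo luminescence (30 min, room temperature) measured in the same wells as the beta-lactamase readout, after 16 hr compound exposure at 37C of ER-beta-bla HEK293T cells in 2% charcoal-stripped FBS medium.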

In assay [5] the target is Estrogen receptor (Homo sapiens) (UniProt P03372). Nature of the assay: qHTS assay to identify small molecule agonists of the estrogen receptor alpha (ER-alpha) signaling pathway in the presence of an antagonist (AID 1259383; calls by dose curve; also: top concentration of the series differs between compounds; nearly all actives have a fitted effect of over 15% in size). The procedure, abridged: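 Agonist-mode confirmation run in the presence of 10.0nM (final) ICI-182,780 antagonist. The reporter was ERE-driven luciferase in VM7Luc4E2 cells, grown in charcoal-stripped serum. Cells were exposed to 15-concentration compound series for 22hr, then ONE-Glo luminescence was read.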

A short description of assay [6]: qHTS assay to identify small molecule agonists or antagonists of the thyroid stimulating hormone receptor (TSHR) signaling pathway - wild type cell line counter screen (AID 1259384; calls by dose curve). A digest of the protocol:
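Counter screen in untransfected Hek293: compounds (15-point titration, triplicate) plus phosphodiesterase inhibitor Ro20-1724 added after 18 h plating; 30 min RT. Intracellular cAMP via competitive d2/cryptate immunoassay, 1 h incubation.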

Assay [7] addresses Thyrotropin receptor (Homo sapiens) (UniProt P16473). Nature of the assay: qHTS assay to identify small molecule antagonists of the thyroid stimulating hormone receptor (TSHR) signaling pathway (AID 1259385; calls by dose curve; also: nearly all actives have a fitted effect of over 20% in size). The procedure, abridged: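 Antagonist mode: compound-treated TSHR-expressing HEK293 cells were stimulated with 1.5 ng/mL TSH (final) in presence of Ro20-1724 for 30 min at RT. HTRF cAMP detection after 1 h; each compound tested at 15 concentrations, triplicate.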

The nature of assay [8]: qHTS assay to identify small molecule agonists of the estrogen receptor alpha (ER-alpha) signaling pathway in the presence of an antagonist - cell viability counter screen (AID 1259386). Also: series mostly up to about 92 µM; nearly all actives have a fitted effect of over 30% in size. A digest of the protocol:
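Compounds tested at 15 concentrations for 22 h at 37C alongside 10.0nM (final) ICI-182,780 antagonist, in VM7Luc4E2 cells grown in phenol red-free, charcoal-stripped medium. Viability read by CellTiter-Fluor fluorescence after 1 h reagent incubation.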

The target of assay [9] is Progesterone receptor (Homo sapiens) (UniProt P06401). The experiment in a line: qHTS assay to identify small molecule agonists of the progesterone receptor (PR) signaling pathway (AID 1346784; calls by dose curve; also: nearly all actives have a fitted effect of over 30% in size). The procedure, abridged:
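PR-UAS-bla HEK 293T cells (beta-lactamase reporter under UAS) in 2% charcoal-stripped FBS, dosed with 23 nL compound after 6 hr, incubated 16hr at 37C. LiveBLAzer B/G FRET substrate added, fluorescence read after 2 hours.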

A short description of assay [10]: qHTS assay to identify small molecule antagonists of the progesterone receptor (PR) signaling pathway - cell viability counter screen (AID 1346798). Also: series mostly up to about 92 µM; nearly all actives have a fitted effect of over 50% in size. A digest of the protocol: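 PR-UAS-bla HEK293T cells, 3,000/well in 2% charcoal-stripped FBS medium, dosed with compounds plus R5020 agonist and incubated 16 h at 37C. Viability then measured in the same wells by CellTiter-Glo luminescence after 30 min at RT.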

The nature of assay [11]: qHTS assay to identify small molecule agonists of the progesterone receptor (PR) signaling pathway - cell viability counter screen (AID 1346799; calls by dose curve; also: nearly all actives have a fitted effect of over 45% in size). A digest of the protocol:
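Counter screen in the PR-UAS-bla HEK293T wells (2% charcoal-stripped FBS, 16 h compound exposure at 37 C) after the bla read. CellTiter-Glo added, 30 min at room temperature, luminescence read as cell viability.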

Assay [12] is described as follows: qHTS assay to identify small molecule antagonists of the TGF-beta/Smad signaling pathway - cell viability counter screen (AID 1346824). Also: nearly all actives have a fitted effect of over 50% in size. The procedure, abridged: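 Cytotoxicity counter-screen run in the same wells as the beta-lactamase Smad reporter read: CellTiter-Glo luminescence after 30 min at room temperature. HEK 293T SBE-bla cells had 5 hr compound exposure at 37 C with TGF-beta1 (0.25 ng/mL stock).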

Assay [13] can be described thus: qHTS assay to identify small molecule agonists of the TGF-beta/Smad signaling pathway - cell viability counter screen (AID 1346829). Also: top concentration of the series differs between compounds; nearly all actives have a fitted effect of over 45% in size. A digest of the protocol: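 Here the cytotoxicity of library compounds is measured in SBE-bla HEK 293T cells treated for 5 hr, using CellTiter-Glo added to wells already read for the beta-lactamase reporter.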
Assay [14] in a line: qHTS assay to identify small molecule agonists of the TGF-beta/Smad signaling pathway (AID 1346859; active = well fitted activation curve with a large enough effect in the signal ratio in the repeat runs, not every such curve was filed as active; the % refers to the signal ratio; also: series mostly up to about 77 µM). A digest of the protocol: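 SBE-bla HEK293T cells plated overnight, then compound exposure for 5 h at 37 C. Beta-lactamase reporter read with LiveBLAzer B/G FRET substrate after 2 h at room temperature, fluorescence at 405 nm excitation, 460/530 nm emission.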
Assay [15] has as its target Thyrotropin-releasing hormone receptor (Homo sapiens) (UniProt P34981). Nature of the assay: qHTS assay to identify small molecule agonists of the thyrotropin-releasing hormone receptor (TRHR) signaling pathway (AID 1346891; calls by dose curve; also: series mostly up to about 58 µM). A digest of the protocol:
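HEK293 cells expressing TRHR plated 18 h at 37 C/5% CO2, calcium dye-loaded 2 h at 37 C, then compound added (agonist mode); kinetic calcium fluorescence read 3 min at 1 s intervals; 15 concentrations in triplicate.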

A short description of assay [16]: qHTS assay to identify small molecule antagonists of the estrogen receptor beta (ER-beta) signaling pathway - cell viability counter screen (AID 1259382).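 Also: HEK293T cells carrying ER-beta-UAS-bla reporter stimulated with estradiol; series mostly up to about 92 µM; nearly all actives have a fitted effect of over 55% in size.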 A digest of the protocol: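 Cytotoxicity was measured in the same wells by CellTiter-Glo luminescence after 30 min at room temperature. Cells were ER-beta-bla HEK293T in charcoal-stripped serum, given compound together with 1 nM E2 and incubated 16 h at 37C.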

Assay [17] has as its target Progesterone receptor (Homo sapiens) (UniProt P06401). The experiment in a line: qHTS assay to identify small molecule antagonists of the progesterone receptor (PR) signaling pathway (AID 1346795; active = well fitted inhibition curve with a large enough effect in the signal ratio in the repeat runs, not every such curve was filed as active; the % refers to the signal ratio). The procedure, abridged:
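PR-UAS-bla HEK293T cells with beta-lactamase reporter under UAS control, in 2% charcoal-stripped FBS, treated with compounds plus 1 nM promegestone (R5020, final) for 16 hr at 37C. Read-out: FRET beta-lactamase substrate fluorescence after 2 hr at room temperature.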

In assay [18] the target is Thyrotropin-releasing hormone receptor (Homo sapiens) (UniProt P34981). The experiment in a line: qHTS assay to identify small molecule antagonists of the thyrotropin-releasing hormone receptor (TRHR) signaling pathway (AID 1346877; active = well fitted inhibition curve with a large enough effect in the repeat runs, not every such curve was filed as active; also: series mostly up to about 51 µM). A digest of the protocol:
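Antagonist mode: after a 5 min room-temperature compound exposure, cells were stimulated with 1 nM (final) TRH. Dye-loaded TRHR-HEK293 cells were used, and calcium-dependent fluorescence was followed for 3 min, with 15-point titrations run in triplicate.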

The nature of assay [19]: qHTS assay to identify small molecule antagonists of the sonic hedgehog signaling (Shh) pathway (AID 1259369; calls by dose curve; also: nearly all actives have a fitted effect of over 45% in size; also: potency is read from the fitted curve at half-maximal effect). A digest of the protocol:
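Antagonist mode: compound added to 3T3 Gli1-Luc cells followed by conditioned-medium stimulation, 24 h at 37 C, 5% CO2. Inhibition taken as loss of Gli1-driven luciferase luminescence.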

Results on 9 compounds are retold here after PubChem BioAssay (Tox21).

Each structure is given as a SMILES string. Unmarked numbers belong to inactive results. Inconclusive results are not listed. The source made the active and inactive calls. Unless noted, calls follow the shape of the dose curve; as a rule, active = well fitted curve in the direction sought with a large enough effect in the repeat runs; inconclusive = weak or mixed curves; inactive = no such curve, though single readings can be large; an effect the other way counts as inactive or inconclusive.

Chain of Estrogen receptor beta (Homo sapiens) (Q92731 whole entry, looked up): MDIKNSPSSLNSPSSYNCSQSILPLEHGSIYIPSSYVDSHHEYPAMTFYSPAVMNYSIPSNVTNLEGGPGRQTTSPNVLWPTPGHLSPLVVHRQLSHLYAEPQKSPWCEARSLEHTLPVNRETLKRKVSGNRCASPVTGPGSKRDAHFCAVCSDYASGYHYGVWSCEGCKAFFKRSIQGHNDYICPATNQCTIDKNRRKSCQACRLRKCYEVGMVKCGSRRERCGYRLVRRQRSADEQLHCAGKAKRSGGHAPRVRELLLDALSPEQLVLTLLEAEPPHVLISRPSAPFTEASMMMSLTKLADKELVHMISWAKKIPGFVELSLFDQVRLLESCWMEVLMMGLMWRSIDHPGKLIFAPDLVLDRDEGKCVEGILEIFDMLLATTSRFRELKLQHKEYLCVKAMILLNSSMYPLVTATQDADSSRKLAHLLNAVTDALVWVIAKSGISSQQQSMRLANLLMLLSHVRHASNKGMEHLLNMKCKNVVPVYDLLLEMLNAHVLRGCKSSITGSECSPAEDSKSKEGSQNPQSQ
Chain of Estrogen receptor (Homo sapiens) (P03372 whole entry, looked up): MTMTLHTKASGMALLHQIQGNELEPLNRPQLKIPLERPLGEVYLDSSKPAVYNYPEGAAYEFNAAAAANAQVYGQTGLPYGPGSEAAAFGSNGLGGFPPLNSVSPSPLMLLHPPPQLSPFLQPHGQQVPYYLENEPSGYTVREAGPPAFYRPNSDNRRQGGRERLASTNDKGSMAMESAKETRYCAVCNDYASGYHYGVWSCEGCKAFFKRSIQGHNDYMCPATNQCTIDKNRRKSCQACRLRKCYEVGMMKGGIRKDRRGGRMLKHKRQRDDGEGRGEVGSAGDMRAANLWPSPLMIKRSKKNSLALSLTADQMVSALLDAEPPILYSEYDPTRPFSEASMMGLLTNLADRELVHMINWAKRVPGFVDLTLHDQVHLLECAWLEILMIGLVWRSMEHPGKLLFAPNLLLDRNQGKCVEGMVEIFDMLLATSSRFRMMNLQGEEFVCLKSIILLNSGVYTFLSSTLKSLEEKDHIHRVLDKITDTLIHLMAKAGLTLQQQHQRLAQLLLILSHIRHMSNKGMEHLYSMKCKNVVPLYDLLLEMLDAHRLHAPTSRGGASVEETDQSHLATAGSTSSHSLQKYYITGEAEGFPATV
Chain of Thyrotropin-releasing hormone receptor (Homo sapiens) (P34981 whole entry, looked up): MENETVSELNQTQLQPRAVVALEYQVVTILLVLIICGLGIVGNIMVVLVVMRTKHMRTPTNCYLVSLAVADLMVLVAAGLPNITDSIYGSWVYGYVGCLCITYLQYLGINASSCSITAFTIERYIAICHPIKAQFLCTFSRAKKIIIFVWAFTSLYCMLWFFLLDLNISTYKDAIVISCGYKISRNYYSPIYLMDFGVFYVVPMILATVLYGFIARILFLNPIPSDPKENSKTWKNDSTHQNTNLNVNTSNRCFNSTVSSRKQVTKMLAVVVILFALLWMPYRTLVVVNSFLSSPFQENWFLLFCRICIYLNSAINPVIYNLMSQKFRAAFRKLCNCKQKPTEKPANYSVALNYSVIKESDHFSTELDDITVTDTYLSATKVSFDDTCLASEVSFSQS
Chain of Thyrotropin receptor (Homo sapiens) (P16473 whole entry, looked up): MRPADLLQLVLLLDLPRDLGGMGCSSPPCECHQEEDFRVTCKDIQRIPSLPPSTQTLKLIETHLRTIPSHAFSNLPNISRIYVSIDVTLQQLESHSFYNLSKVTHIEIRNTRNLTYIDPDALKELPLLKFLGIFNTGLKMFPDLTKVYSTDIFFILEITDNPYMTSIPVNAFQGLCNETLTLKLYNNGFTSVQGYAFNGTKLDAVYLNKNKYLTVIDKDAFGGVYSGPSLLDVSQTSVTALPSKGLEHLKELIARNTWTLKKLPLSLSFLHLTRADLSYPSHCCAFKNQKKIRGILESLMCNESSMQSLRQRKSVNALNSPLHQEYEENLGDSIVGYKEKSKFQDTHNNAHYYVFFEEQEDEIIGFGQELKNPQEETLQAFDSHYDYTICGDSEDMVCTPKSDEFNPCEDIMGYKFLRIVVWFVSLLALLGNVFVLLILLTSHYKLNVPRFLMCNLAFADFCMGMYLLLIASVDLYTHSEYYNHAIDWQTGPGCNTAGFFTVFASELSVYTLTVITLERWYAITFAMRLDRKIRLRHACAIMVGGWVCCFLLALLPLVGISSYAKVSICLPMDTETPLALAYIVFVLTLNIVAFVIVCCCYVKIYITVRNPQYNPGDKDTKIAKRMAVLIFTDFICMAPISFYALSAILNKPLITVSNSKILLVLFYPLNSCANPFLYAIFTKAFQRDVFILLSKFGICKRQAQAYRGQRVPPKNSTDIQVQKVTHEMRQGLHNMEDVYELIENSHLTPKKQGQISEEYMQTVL
Chain of Progesterone receptor (Homo sapiens) (P06401 whole entry, looked up): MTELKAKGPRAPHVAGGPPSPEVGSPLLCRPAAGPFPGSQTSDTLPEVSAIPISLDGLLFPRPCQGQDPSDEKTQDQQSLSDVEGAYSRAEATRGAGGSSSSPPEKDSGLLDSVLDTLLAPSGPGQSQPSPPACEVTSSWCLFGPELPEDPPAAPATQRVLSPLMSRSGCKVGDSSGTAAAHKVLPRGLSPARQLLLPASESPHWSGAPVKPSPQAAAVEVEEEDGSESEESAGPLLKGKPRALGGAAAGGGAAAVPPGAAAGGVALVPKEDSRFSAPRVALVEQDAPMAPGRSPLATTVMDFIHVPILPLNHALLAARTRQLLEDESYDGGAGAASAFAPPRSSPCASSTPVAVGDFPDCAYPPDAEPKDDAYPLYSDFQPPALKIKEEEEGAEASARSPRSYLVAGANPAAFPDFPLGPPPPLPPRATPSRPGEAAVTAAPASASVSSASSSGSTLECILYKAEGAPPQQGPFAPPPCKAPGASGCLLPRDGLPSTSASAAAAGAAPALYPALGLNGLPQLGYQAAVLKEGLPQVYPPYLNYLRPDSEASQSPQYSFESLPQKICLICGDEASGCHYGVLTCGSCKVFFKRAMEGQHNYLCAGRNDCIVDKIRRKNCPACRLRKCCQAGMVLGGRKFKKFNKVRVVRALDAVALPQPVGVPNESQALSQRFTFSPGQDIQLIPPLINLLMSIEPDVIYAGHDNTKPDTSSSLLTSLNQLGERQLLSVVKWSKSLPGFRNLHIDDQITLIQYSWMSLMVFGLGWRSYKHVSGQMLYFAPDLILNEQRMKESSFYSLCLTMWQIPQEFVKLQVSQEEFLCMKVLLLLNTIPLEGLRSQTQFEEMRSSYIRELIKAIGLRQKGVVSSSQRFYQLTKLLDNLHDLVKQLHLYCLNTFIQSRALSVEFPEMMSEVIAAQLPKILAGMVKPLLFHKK

Regarding `CC1OC1C1CCC2(C)OC2C1` (stereo not given), the Potency entry in assay [1], in [2], in assay [3], in assay [4], in assay [8] and in assay [9] was “inactive” in each case. For the same compound, the Potency entry in assay [10], in assay [11] and in assay [15] was “inactive” throughout. Besides, the result in assay [5], in [6], in [7], in assay [12], in assay [13] and in assay [14] was inactive.
As for `CN1CCC(=C2c3ccccc3CCc3cccnc32)CC1`, the Potency result in assay [1], in assay [2], in [3], in assay [4], in assay [9] and in assay [17] was “inactive” in each case. For the same compound, the Potency entry in assay [10], in assay [11] and in assay [15] was “inactive” in each case. The outcome in assay [16], in [5], in assay [6], in [7], in [12] and in assay [13] was inactive. Besides, the call in [18] was inactive.
`C=COC(=O)C(C)(CC)CCC(C)C` (stereo not given): the Potency result in assay [1], in assay [2], in assay [3], in assay [4], in [8] and in assay [9] was “inactive” throughout. The Potency result in [17], in [10], in assay [11] and in [15] was “inactive” in each case. Also, the compound was classed as inactive in assay [16], in assay [5], in [12], in assay [13], in assay [14] and in assay [18].
For the compound `C[N+]12CCC(CC1)C(OC(=O)C(O)(c1ccccc1)c1ccccc1)C2` (stereo not given), the Potency entry in assay [19], in [4], in assay [8], in [9], in assay [17] and in assay [10] was “inactive” throughout. The Potency entry in assay [11] and in [15] was “inactive” each time. Moreover, the outcome in assay [16], in [6], in [7], in [12], in assay [13] and in assay [14] was inactive. The call in assay [18] was inactive.
With `CC(=O)c1ccccc1[N+](=O)[O-]`, the Potency entry in assay [1], in assay [2], in [3], in assay [4], in assay [8] and in assay [9] was “inactive” throughout. For the same compound, the Potency result in assay [10], in assay [11] and in assay [15] was “inactive” in each case. The result in assay [16], in [5], in assay [6], in assay [7], in [12] and in [13] was inactive. Besides, the result in assay [14] and in assay [18] was inactive.
As for `CC(C)(C#N)Nc1nc(Cl)nc(NC2CC2)n1`, the Potency in assay [19] is 243 nM (active). For the same compound, the Potency result in assay [3], in [8], in assay [9], in assay [17], in assay [10] and in assay [11] was “inactive” in each case. In assay [15], the Potency result was “inactive”. The compound was classed as inactive in [6], in [7], in assay [12], in assay [13], in assay [14] and in assay [18].
As for `C[N+](C)(C)CCCCCCCCCC[N+](C)(C)C`, the Potency result in assay [19], in assay [3], in assay [8], in assay [10] and in assay [11] was “inactive” each time. Also, the call in assay [16], in assay [5], in assay [6], in assay [7], in assay [12] and in [13] was inactive. Moreover, in [14], the compound was called inactive.
Regarding `[Ca+2]`, the Potency result in [19], in [4], in assay [8], in assay [9], in [17] and in assay [10] was “inactive” each time. For the same compound, the call in assay [16], in [6], in [7], in assay [12], in assay [13] and in [14] was inactive.
With `C[C@@H]1CCC[C@H](C)N1`, the Potency result in [1], in assay [2], in assay [3], in [4], in assay [8] and in assay [17] was “inactive” each time. Besides, the Potency result in assay [10] and in assay [11] was “inactive” throughout. The result in assay [16], in assay [7], in [12], in assay [13] and in assay [14] was inactive.
